Each structure is given as a SMILES string.

The target in this test is Fibroblast growth factor 2 (Homo sapiens) (UniProt P09038). Put plainly: basic fibroblast growth factor binding to printed compounds – biochemical, small-molecule microarray, 635/667 nm fluorescence, primary screen (AID 1133). The conditions noted are these: FGF2, fluorescence 635/667, higher = more signal.
Fibroblast growth factor 2 (Homo sapiens), sequence (P09038 whole entry, looked up): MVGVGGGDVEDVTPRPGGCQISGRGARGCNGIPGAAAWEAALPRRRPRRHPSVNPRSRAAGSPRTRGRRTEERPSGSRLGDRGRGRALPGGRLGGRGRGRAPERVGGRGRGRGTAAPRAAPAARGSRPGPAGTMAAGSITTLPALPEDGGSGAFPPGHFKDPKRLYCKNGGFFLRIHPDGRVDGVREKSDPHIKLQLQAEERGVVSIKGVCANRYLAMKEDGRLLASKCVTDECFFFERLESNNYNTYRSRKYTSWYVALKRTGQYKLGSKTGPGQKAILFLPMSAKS
In turn, `CC(=O)OC[C@H]1O[C@@H](ON=C[C@@H](C)[C@H](OCc2ccccc2)C(C)C)[C@H](OC(C)=O)[C@@H](OC(C)=O)[C@@H]1OC(C)=O` yielded a composite z-score of 0.225.

Regarding `CN1C(=O)C2C=CC(C(O)C(c3ccccc3)c3ccccc3)N(NC(=O)OC(C)(C)C)C2C1=O` (centres undefined), the composite z-score amounted to 0.0319.

Consider `COC(=O)C1=C(C)N(Cc2ccccc2)[C@]23O[C@](C(=O)OC)(C(=O)N2[C@@H]1c1ccccc1)[C@H]1CCOC(=O)[C@H]13`, for which the composite z-score came to 0.52.

`C=C(CCCC)C(=O)CC[C@@H](OC(C)=O)c1cccc(OCCO)c1` yielded a composite z-score of 0.829.

Compound `CO[C@@H]1COC(=O)CC=C[C@@H](C)[C@@H]2C=C[C@@H](O)[C@@H](COC(=O)CC=C[C@H]1C)O2` showed a composite z-score of 1.1.

Compound `COC(=O)[C@@]1(Cc2ccccc2)[C@H]2c3cc(C(=O)N4CCCC4)n(Cc4ccccn4)c3C[C@H]2CN1C(=O)c1ccccc1` came in with a composite z-score of 0.354.

Compound `CCOC(=O)NN=C1C[C@@H](O)[C@@H](O)[C@@H]2[C@@H]3C(=O)N(C(C)(C)C)C(=O)[C@@H]3CC[C@@H]12` had a composite z-score of 0.638.

The compound `C=CCN1C(=O)[C@]2(O[C@H](CCn3cc(CCO)nn3)[C@@H]([Si](C)(C)c3ccc(OC)cc3)[C@@H]2C)c2cc(N3CCOC3=O)ccc21` returned a composite z-score of -0.0054.

`CCOc1ccc(N2C(=O)/C(=C/C=C/c3ccccc3OC)S(=O)(=O)C2c2cccc([N+](=O)[O-])c2)cc1` (centres undefined): the composite z-score is 0.235.

Turning to `O[C@@H](Cc1ccccc1)[C@H]1C2C=CCCC(c3ccccc3)=C2CN1Cc1cccc(Cl)c1` (some centres undefined), the composite z-score came to 0.251.

`CO[C@H]1O[C@H](CO)[C@@H](OC(=O)Nc2ccc(C#N)cc2)[C@H](OC(=O)c2cc3ccccc3[nH]2)[C@H]1OC(=O)c1cc2ccccc2[nH]1`: the composite z-score was 1.33.

Compound `Cc1ccc(S(=O)(=O)N[C@@H]2COC(=O)[C@H](C)COC(=O)CC=C[C@H]2C)cc1` gave a composite z-score of 0.98.

In the case of `C=CC[C@@H]1C=C[C@H](ON=C2c3cc(OC)ccc3O[C@H](c3cccc(OC)c3)[C@H]2O)[C@@H](CO)O1`, the composite z-score was found to be 0.369.

On to `C=CCC(OC(C)=O)[C@@H]1[C@@H](N(Cc2cc3ccccc3o2)C(=O)Cc2ccc(F)cc2)c2cc(OCCCO)ccc2N1C(=O)Cc1ccc(OC)cc1` (some centres undefined), for which the composite z-score was -0.271.

Regarding `CCOC(=O)[C@H](CC(C)C)NC(=O)CCC1CC(OC(=O)NCCc2ccc(F)cc2)CC2(CCCC(COC(=O)NCc3ccccc3)O2)O1` (some centres undefined), the composite z-score came out at 0.936.

`O=C1[C@H]2[C@H]3[C@H](O)[C@H](O)CC(=NOC[C@@H](O)COCc4ccco4)[C@H]3CC[C@H]2C(=O)N1Cc1ccc2c(c1)OCO2` returned a composite z-score of 1.57.

The compound `CC(CCC(=O)OC[C@H]1O[C@H](C#Cc2ccccc2)C=C[C@@H]1Oc1ccc(C)cc1)=NOC[C@@H](O)[C@H]1O[C@@H]2OC(C)(C)O[C@@H]2[C@H]1O` yielded a composite z-score of -0.448.

`CC(C)(C)N1CC=CC23O[C@@H]4C=CCCOC(=O)C4[C@H]2C(=O)N(CCCCCO)[C@@H]3C1=O` (some centres undefined) gave a composite z-score of -0.51.

`CCc1cc2c(nc1CC)CCN(CCC(C)=NO[C@@H](C)c1cc(-c3c(C)cc(C)cc3C)no1)C2` displayed a composite z-score of -0.2.

Compound `CC(C)CON=C1C[C@@H](O)[C@@H](O)[C@@H]2[C@@H]3C(=O)N(Cc4ccccc4)C(=O)[C@@H]3CC[C@@H]12` returned a composite z-score of 0.239.

Turning to `COCCCNC(=O)[C@@]1(C)c2ccccc2C(=O)N(Cc2ccc(OC(F)(F)F)cc2)[C@H]1c1ccc(CO)cc1`, the composite z-score was -0.553.

In the case of `O=C1C2=CC[C@H]3C(=O)N(Cc4ccc5c(c4)OCO5)C(=O)[C@H]3[C@H]2[C@H](O)[C@@H]2O[C@H]12`, the composite z-score came to 0.597.

Take `COc1ccc(O[C@H]2C=C[C@@H](c3ccccc3)O[C@@H]2COC(=O)CCC(C)=NOC(C)CN2CCCCc3nc(C)c(C)cc32)cc1` (some centres undefined): the composite z-score was -0.442.

Compound `CC(CCN1CCCCc2nc(C)c(C)cc21)=NOC(C)CN1CCCCc2nc(C)c(C)cc21` (centres undefined) registered a composite z-score of 1.3.

Compound `O=C1[C@H]2[C@H]3[C@H](O)[C@H](O)CC(=NOCc4ccccc4)[C@@H]3CC[C@H]2C(=O)N1C1CCCCC1` gave a composite z-score of -0.45.

As to `COc1ccc([Si](C)(C)[C@@H]2[C@@H](CCO)O[C@]3(C(=O)N(Cc4ccc(NC(C)=O)cc4)c4ccccc43)[C@H]2C)cc1`, the composite z-score came to 0.228.

`Cc1cc2c(c(=O)o1)[C@H](O)[C@H]1O[C@H]1C2=O` came in with a composite z-score of 0.126.

With `O=C1[C@H]2[C@H]3[C@H](O)[C@H](O)CC(=NOC[C@@H](O)COCc4ccco4)[C@H]3CC[C@H]2C(=O)N1C1CCCCC1`, the composite z-score amounted to 1.07.

With `[N-]=[N+]=Nc1ccccc1C[C@@]1(C(N)=O)N=C(c2ccc(OCCCO)cc2)O[C@@H]1c1ccccc1`, the composite z-score was -0.403.

Values taken from PubChem BioAssay.
